Measurements reported in PubChem BioAssay (NCI).
Compounds without any hit were thinned out: in the full panel of roughly 83,000, 20% have a hit.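 48-hour exposure, single concentration, 96-well plates; percent growth endpoint where 0 means no net growth. Active: below 10.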 Unmarked numbers belong to inactive results. The source made the active and inactive calls.

How the values were obtained:
Assay in all cases: NCI-60 one-dose screen, 48 h (100 = growth as untreated, 0 = no growth, -100 = all killed)
Details in all cases: 10 µM unless noted
[1] = test system: DU-145 prostate
[2] = test system: K-562 leukemia
[3] = test system: MALME-3M melanoma
[4] = test system: MDA-MB-231 breast
[5] = test system: RXF 393 renal
[6] = test system: SF-268 CNS
[7] = test system: SF-295 CNS
[8] = test system: SF-539 CNS
[9] = test system: UACC-257 melanoma
[10] = test system: M14 melanoma
[11] = test system: HCT-15 colon
[12] = test system: HT29 colon
[13] = test system: SNB-75 CNS
[14] = test system: SNB-19 CNS
[15] = test system: U251 CNS
[16] = test system: PC-3 prostate
[17] = test system: SK-MEL-5 melanoma
[18] = test system: UACC-62 melanoma
[19] = test system: LOX IMVI melanoma
[20] = test system: SK-MEL-28 melanoma

Compound | growth [1] | growth [2] | growth [3] | growth [4] | growth [5] | growth [6] | growth [7] | growth [8] | growth [9] | growth [10] | growth [11] | growth [12] | growth [13] | growth [14] | growth [15] | growth [16] | growth [17] | growth [18] | growth [19] | growth [20]
CC(=O)Nc1cccc(Nc2nc(N[C@@H](C)c3ccccc3)c3ccccc3n2)c1 | 11.4% | -19% (active) | 47% | -22.1% (active) | -48.3% (active) | 27.3% | 8.33% (active) | -44% (active) | 55.3% | -10.7% (active) | 10.4% | 4.28% (active) | -19.3% (active) | 20.6% | 14.3% | 21.3% | -5.52% (active) | 28.6% | -70.2% (active) | 42.3%
CC(=O)N1N=C(c2cccc(-n3cccc3)c2)CC1c1cccc(F)c1 (stereo not given) | 114% | 99.9% | 88.3% | 94.8% | 86.1% | 113% | 107% | 101% | 104% | 97.6% | 92.8% | 100% | 104% | 88.5% | 93.4% | 84.9% | 98.7% | 81% | 95.5% | 103%
Cc1ccc(NC(=O)CNc2cc(C(N)=O)cc(F)c2C)c(Cl)c1 | 87.2% | 94.2% | 106% | 67% | 36.2% | 81.7% | 101% | 89.8% | 107% | 103% | 103% | 114% | 48.4% | 101% | 106% | 85.7% | 97.1% | 81.5% | 94.1% | 99.5%
CN1c2ccccc2Sc2cc(C=C(C#N)C#N)ccc21 | 110% | 101% | 98.3% | 92.3% | 92.1% | 105% | 103% | 101% | 97.5% | 96% | 101% | 111% | 79.8% | 97.6% | 98% | 105% | 100% | 46.5% | 87.3% | 104%
COc1cccc(N2CCN(c3ncnc4c3[nH]c3ccc(F)cc34)C[C@H]2C)c1 | 81.5% | 26.6% | 48.2% | 64.3% | 88% | 84.5% | 31.8% | 69.6% | 15.4% | 41.7% | 68.4% | 70.4% | 63.2% | 68.7% | 67.9% | 38.2% | -62.3% (active) | 40.5% | 63.1% | 50.7%
COc1ccc([C@@H]2[C@@H](O)C(=O)N2c2cc(OC)c(OC)c(OC)c2)cc1F | 12.3% | 8.16% (active) | 64.1% | 21.3% | 24.9% | 32% | 5.85% (active) | -0.902% (active) | 58.6% | 3.94% (active) | 7.95% (active) | -31.9% (active) | 17.6% | 24.7% | 12.2% | 20.9% | -34% (active) | 33.4% | -4.8% (active) | 68.6%
CNC(=O)c1cc(-c2ccc(NC(=S)Nc3cc(C(F)(F)F)cc(C(F)(F)F)c3)cc2)nc2cccnc12 | 84.9% | 94.9% | 99.2% | 88.7% | 41.1% | 88.2% | 89.9% | 92.1% | 102% | 98.5% | 107% | 108% | 49.1% | 104% | 103% | 80.6% | 92.7% | 95.3% | 93.9% | 103%
N#Cc1c(Nc2ccccc2)nn2c(-c3ccc([N+](=O)[O-])cc3)ccnc12 | 109% | 112% | 104% | 102% | 90.3% | 100% | 104% | 100% | 95.3% | 106% | 99.3% | 103% | 102% | 100% | 99.8% | 103% | 88.6% | 93.3% | 93.7% | 100%
Cc1ccc(NC(=O)N[C@@H](Cc2cc(F)cc(F)c2)C(=O)NC2C(=O)N3C[C@H](O)C[C@H]3C(=O)N3CCCC[C@H]3C(=O)N[C@@H](CO)C(=O)N3C[C@H](C)C[C@H]3C(=O)O[C@H]2C)c(F)c1 (stereo not given in full) | 37.7% | 27.9% | 50.7% | 38.8% | 100% | 35.5% | 78.7% | 43.5% | 25.4% | 58.4% | 106% | 42.8% | 27.4% | 27.1% | 29.3% | 20% | 21.5% | 30.9% | 28.1% | 47.4%
N#Cc1cccc(/C(N)=N/C(N)=N/c2nc3ccccc3s2)c1 | 17.5% | 12.7% | 59.3% | 37.3% | 13% | 56.5% | 1.87% (active) | 4.08% (active) | 90.6% | 20.8% | 31.9% | 11.3% | 22.2% | 27.3% | 27.7% | 17.7% | 41.5% | 34.5% | 46.2% | 65.4%
COCCNc1ccc2ncc(C#Cc3cncc(C(=O)Nc4ccc(CN5CCN(C)CC5)c(C(F)(F)F)c4)c3)n2n1 | -32.4% (active) | 1.22% (active) | -69.7% (active) | -15% (active) | -84.3% (active) | -55% (active) | -13.9% (active) | -77% (active) | -46.4% (active) | -86.2% (active) | -22.7% (active) | -22.6% (active) | -71.5% (active) | -12% (active) | -38.2% (active) | -25.3% (active) | -93.7% (active) | -62.4% (active) | -87.8% (active) | -22.9% (active)
CCOC(=O)c1c(Nc2ccccc2)nn2c(-c3ccc(OC)cc3)ccnc12 | 90.8% | 45.3% | 87.6% | 79.4% | -2.68% (active) | 101% | 89.5% | 83.8% | 110% | 96% | 48.6% | 74.9% | 82.7% | 109% | 89.2% | 99.2% | 71.3% | 95.1% | 80.3% | 89.9%
CCOc1cccc(-c2nc3sccn3c2-c2ccnc(S(C)(=O)=O)n2)c1 | 0.125% (active) | 55.4% | 98.8% | 101% | 98.3% | 99.7% | 104% | 94.4% | 91.1% | 94.4% | 76.8% | 99.6% | 98.4% | 91.8% | 103% | 96.9% | 99.3% | 89.6% | 78.6% | 90.5%
CC(=O)c1cc(C(=O)N2c3ccccc3Sc3ccccc32)n2ccc3ccccc3c12 | 53% | 20.1% | 49.6% | 76.7% | 31.7% | 54.1% | 18.8% | 29.5% | 57.4% | 33.1% | 29.2% | 14.8% | 34.6% | 49.1% | 37.8% | 37.6% | 37.3% | 21.4% | 41.4% | 62.7%
